Our source for the outcome and AC50 values is PubChem BioAssay (EPA / NIEHS).

Calls of active or inactive are those of the source. How the source made its calls: active means hit-call score of the fitted dose curve at least 0.9, where 1 is the maximum; inactive means score below 0.9.

Conditions in all cases: mRNA level, 48 h; actives raise or lower the signal
Read-out in one assay: CYP2C9 (gene 1559)
Kind of assay: LTEA_HepaRG_CYP2C9: Life Technologies and Expression Analysis (LTEA) Assay for CYP2C9 using HepaRG (AID 2283484). The essentials: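 Eight-point concentration-response (highest 100 uM, half-log dilutions) in HepaRG cells for 48 h; CYP2C9 expression by qRT-PCR normalized to ACTB, GAPDH, POLR2A. Bidirectional fit, DMSO baseline.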

Read-out in a further assay: CYP2E1 (gene 1571)
Kind of assay: LTEA_HepaRG_CYP2E1: Life Technologies and Expression Analysis (LTEA) Assay for CYP2E1 using HepaRG (AID 2283485). An outline of the steps: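 Assay uses 48 h exposure of HepaRG hepatic cells, eight concentrations to 100 uM. Expression of CYP2E1 is quantified by TaqMan qRT-PCR with ACTB, GAPDH and POLR2A normalization; curves fitted in both directions relative to vehicle.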

Read-out in a further assay: CYP4A11 (gene 1579)
Kind of assay: LTEA_HepaRG_CYP4A11: Life Technologies and Expression Analysis (LTEA) Assay for CYP4A11 using HepaRG (AID 2283486). An outline of the steps:
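CYP4A11 transcript levels were quantified by TaqMan qRT-PCR after HepaRG human liver cells were treated for 48 hours with test chemicals (top 100 uM, half-log dilutions, 0.5% DMSO). Gain or loss of signal was fitted relative to DMSO.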

Read-out in assay [1]: Cytochrome P450 3A4 (Homo sapiens) (UniProt P08684)
Kind of assay: LTEA_HepaRG_CYP3A4: Life Technologies and Expression Analysis (LTEA) Assay for CYP3A4 using HepaRG (AID 2283487). An outline of the steps: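 CYP3A4 transcript measured by TaqMan qRT-PCR and normalized to three housekeeping genes after 48 h chemical exposure of human HepaRG cells. Top concentration 100 uM, half-log steps, 0.5% DMSO vehicle; gain or loss fitted against DMSO baseline.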

Read-out in assay [2]: DNA damage-inducible transcript 3 (DDIT3), DDIT3 (gene 1649)
Kind of assay: LTEA_HepaRG_DDIT3: Life Technologies and Expression Analysis (LTEA) Assay for DNA damage-inducible transcript 3 (DDIT3) using HepaRG (AID 2283488). An outline of the steps:
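Eight-point concentration-response (100 uM highest, half-log dilutions) in HepaRG, 48 h, duplicate wells. Endpoint: qRT-PCR mRNA, normalized (ACTB, GAPDH, POLR2A), bidirectional fitting with DMSO as baseline.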

Read-out in assay [3]: Pro-epidermal growth factor (Homo sapiens) (UniProt P01133)
Kind of assay: LTEA_HepaRG_EGF: Life Technologies and Expression Analysis (LTEA) Assay for Epidermal growth factor (EGF) using HepaRG (AID 2283489). The essentials: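 qRT-PCR readout of EGF transcript after 48 h chemical exposure of HepaRG cells; eight concentrations from 100 uM down in half-log steps, duplicate wells, 0.5% DMSO vehicle. Bidirectional curve fitting against DMSO baseline.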

Read-out in assay [4]: Early growth response protein 1 (EGR1) transcription factor, EGR1 (gene 1958)
Kind of assay: LTEA_HepaRG_EGR1: Life Technologies and Expression Analysis (LTEA) Assay for Early growth response protein 1 (EGR1) transcription factor using HepaRG (AID 2283490). The essentials: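 EGR1 expression change in human HepaRG after 48 h chemical exposure, assessed by housekeeping-normalized qRT-PCR; concentration-response up to 100 uM, fitted in both directions against DMSO controls.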

Read-out in assay [5]: Ezrin (EZR), EZR (gene 7430)
Kind of assay: LTEA_HepaRG_EZR: Life Technologies and Expression Analysis (LTEA) Assay for Ezrin (EZR) using HepaRG (AID 2283491). The essentials: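 HepaRG, 48 h chemical exposure, 8-pt half-log series from 100 uM, 0.5% DMSO vehicle, duplicates. Read-out: EZR mRNA by TaqMan qRT-PCR (Fluidigm array), housekeeping-normalized; bidirectional curve fit vs DMSO baseline.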

Read-out in assay [6]: Cytochrome P450 3A7 (Homo sapiens) (UniProt P24462)
Kind of assay: LTEA_HepaRG_CYP3A7: Life Technologies and Expression Analysis (LTEA) Assay for CYP3A7 using HepaRG (AID 2283492). An outline of the steps:
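CYP3A7 transcript levels were read by TaqMan qRT-PCR on Fluidigm arrays after 48 h chemical exposure of human HepaRG cells, with housekeeping-gene normalisation. Eight half-log concentrations up to 100 uM in 0.5% DMSO were tested in duplicate.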

Read-out in the next assay: CYP3A5 (gene 1577)
Kind of assay: LTEA_HepaRG_CYP3A5: Life Technologies and Expression Analysis (LTEA) Assay for CYP3A5 using HepaRG (AID 2283493). The essentials: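 Readout was CYP3A5 mRNA by qRT-PCR. HepaRG cultures were exposed for 48 h in serum-free induction medium to chemicals at up to 100 uM, and responses were fitted in both directions relative to DMSO vehicle.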

Read-out in assay [7]: Fatty Acid-Binding Protein 1 (FABP1), FABP1 (gene 2168)
Kind of assay: LTEA_HepaRG_FABP1: Life Technologies and Expression Analysis (LTEA) Assay for Fatty Acid-Binding Protein 1 (FABP1) using HepaRG (AID 2283494). An outline of the steps:
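Values reflect bidirectional concentration-response fitting of FABP1 mRNA change against 0.5% DMSO controls. Human HepaRG cultures received eight half-log doses (top 100 uM) for 48 h; expression quantified by TaqMan qRT-PCR with housekeeping-gene normalization.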

Read-out in assay [8]: Cytochrome P450 4A22 (Homo sapiens) (UniProt Q5TCH4)
Kind of assay: LTEA_HepaRG_CYP4A22: Life Technologies and Expression Analysis (LTEA) Assay for Cytochrome P450 4A22 (CYP4A22) using HepaRG (AID 2283495). An outline of the steps:
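HepaRG, 48 h post-plating -> serum-free induction medium; dosed 48 h, duplicate, 8 conc. (100 uM top, half-log), 0.5% DMSO. Readout: CYP4A22 mRNA by qRT-PCR, ACTB/GAPDH/POLR2A normalization; gain/loss fit relative to DMSO.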

Read-out in assay [9]: Cytochrome P450 7A1 (Homo sapiens) (UniProt P22680)
Kind of assay: LTEA_HepaRG_CYP7A1: Life Technologies and Expression Analysis (LTEA) Assay for Cytochrome P450 7A1 (CYP7A1) using HepaRG (AID 2283496). An outline of the steps:
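Using 0.5% DMSO as vehicle and baseline, chemicals were tested in duplicate over an 8-point range from 100 uM on HepaRG cells for 48 h; qRT-PCR signals were normalised to ACTB, GAPDH and POLR2A.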

Read-out in assay [10]: Glutathione S-Transferase (GSTA2), GSTA2 (gene 2939)
Kind of assay: LTEA_HepaRG_GSTA2: Life Technologies and Expression Analysis (LTEA) Assay for Glutathione S-Transferase (GSTA2) using HepaRG (AID 2283497). An outline of the steps:
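Oxidative-stress marker GSTA2 is quantified by TaqMan qRT-PCR in HepaRG cultures treated 48 h across an eight-point range to 100 uM. Expression is normalized to endogenous controls and compared with 0.5% DMSO vehicle.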

Read-out in assay [11]: Glutamate-cysteine ligase catalytic (GCLC), GCLC (gene 2729)
Kind of assay: LTEA_HepaRG_GCLC: Life Technologies and Expression Analysis (LTEA) Assay for Glutamate-cysteine ligase catalytic (GCLC) using HepaRG (AID 2283498). The essentials: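 Oxidative-stress marker GCLC is measured as mRNA change in human HepaRG liver cells after 48 h chemical treatment in 0.5% DMSO, eight concentrations from 100 uM. Activity is fitted bidirectionally against vehicle.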

Read-out in assay [12]: growth arrest and DNA damage 45 (GADD45G), GADD45G (gene 10912)
Kind of assay: LTEA_HepaRG_GADD45G: Life Technologies and Expression Analysis (LTEA) Assay for growth arrest and DNA damage 45 (GADD45G) using HepaRG (AID 2283499). An outline of the steps: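 HepaRG, 48 h exposure, top 100 uM, half-log 8-point series, 0.5% DMSO vehicle, duplicates. Readout: GADD45G transcript by qRT-PCR (Fluidigm array), housekeeping-normalised (ACTB/GAPDH/POLR2A). Bidirectional curve fit vs DMSO baseline.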

Read-out in assay [13]: Glutamate-cysteine ligase regulatory (GCLM), GCLM (gene 2730)
Kind of assay: LTEA_HepaRG_GCLM: Life Technologies and Expression Analysis (LTEA) Assay for Glutamate-cysteine ligase regulatory (GCLM) using HepaRG (AID 2283500). An outline of the steps: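 In this multiplexed HepaRG gene-expression assay, GCLM mRNA change after 48 h treatment (8 concentrations, max 100 uM) was scored against DMSO by bidirectional curve fitting.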

Read-out in assay [14]: Heat shock 70 kDa protein 1 (HSPA1A), gene 3303
Kind of assay: LTEA_HepaRG_HSPA1A: Life Technologies and Expression Analysis (LTEA) Assay for Heat shock 70 kDa protein 1 (HSPA1A) using HepaRG (AID 2283502). An outline of the steps:
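An oxidative-stress marker readout: HepaRG cells treated 48 h in duplicate with an eight-point series (highest 100 uM) had HSPA1A mRNA quantified by TaqMan qRT-PCR. Activity was fitted in both directions using 0.5% DMSO as baseline.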

Read-out in assay [15]: Glutathione S-transferase M3 (GSTM3), GSTM3 (gene 2947)
Kind of assay: LTEA_HepaRG_GSTM3: Life Technologies and Expression Analysis (LTEA) Assay for Glutathione S-transferase M3 (GSTM3) using HepaRG (AID 2283501). An outline of the steps: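 qRT-PCR read-out of GSTM3 transcript, normalized to three housekeeping genes, from human HepaRG cells after 48 h chemical exposure. Eight-point half-log series, top 100 uM, 0.5% DMSO vehicle; gain or loss fitted relative to DMSO baseline.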

Read-out in assay [16]: Hypoxia-inducible factor 1-alpha (Homo sapiens) (UniProt Q16665)
Kind of assay: LTEA_HepaRG_HIF1A: Life Technologies and Expression Analysis (LTEA) Assay for Hypoxia-inducible factor 1 (HIF1A) Trancription factor using HepaRG (AID 2283503).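 Further: HIF1A transcript by TaqMan qRT-PCR normalized to ACTB GAPDH and POLR2A.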 An outline of the steps: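 Gain- or loss-of-signal HIF1A mRNA changes are fitted against a DMSO baseline. HepaRG cultures receive eight concentrations, highest 100 uM, for 48 h in serum-free induction medium with 0.5% DMSO.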

Sequence of Cytochrome P450 3A4 (Homo sapiens) (P08684 whole entry, looked up): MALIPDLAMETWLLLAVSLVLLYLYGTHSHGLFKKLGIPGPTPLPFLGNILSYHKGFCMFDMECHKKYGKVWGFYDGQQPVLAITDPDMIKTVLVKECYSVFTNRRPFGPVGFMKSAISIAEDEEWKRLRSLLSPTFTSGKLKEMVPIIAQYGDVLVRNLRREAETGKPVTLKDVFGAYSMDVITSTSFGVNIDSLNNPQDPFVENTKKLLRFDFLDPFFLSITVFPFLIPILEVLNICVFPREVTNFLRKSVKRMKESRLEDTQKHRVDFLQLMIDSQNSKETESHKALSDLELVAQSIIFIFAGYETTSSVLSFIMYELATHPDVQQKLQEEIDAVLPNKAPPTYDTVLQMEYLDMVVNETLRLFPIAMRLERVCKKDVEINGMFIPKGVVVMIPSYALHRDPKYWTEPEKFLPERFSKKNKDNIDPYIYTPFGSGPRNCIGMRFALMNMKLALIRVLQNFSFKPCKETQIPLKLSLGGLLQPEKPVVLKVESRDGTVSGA
Sequence of Hypoxia-inducible factor 1-alpha (Homo sapiens) (Q16665 whole entry, looked up): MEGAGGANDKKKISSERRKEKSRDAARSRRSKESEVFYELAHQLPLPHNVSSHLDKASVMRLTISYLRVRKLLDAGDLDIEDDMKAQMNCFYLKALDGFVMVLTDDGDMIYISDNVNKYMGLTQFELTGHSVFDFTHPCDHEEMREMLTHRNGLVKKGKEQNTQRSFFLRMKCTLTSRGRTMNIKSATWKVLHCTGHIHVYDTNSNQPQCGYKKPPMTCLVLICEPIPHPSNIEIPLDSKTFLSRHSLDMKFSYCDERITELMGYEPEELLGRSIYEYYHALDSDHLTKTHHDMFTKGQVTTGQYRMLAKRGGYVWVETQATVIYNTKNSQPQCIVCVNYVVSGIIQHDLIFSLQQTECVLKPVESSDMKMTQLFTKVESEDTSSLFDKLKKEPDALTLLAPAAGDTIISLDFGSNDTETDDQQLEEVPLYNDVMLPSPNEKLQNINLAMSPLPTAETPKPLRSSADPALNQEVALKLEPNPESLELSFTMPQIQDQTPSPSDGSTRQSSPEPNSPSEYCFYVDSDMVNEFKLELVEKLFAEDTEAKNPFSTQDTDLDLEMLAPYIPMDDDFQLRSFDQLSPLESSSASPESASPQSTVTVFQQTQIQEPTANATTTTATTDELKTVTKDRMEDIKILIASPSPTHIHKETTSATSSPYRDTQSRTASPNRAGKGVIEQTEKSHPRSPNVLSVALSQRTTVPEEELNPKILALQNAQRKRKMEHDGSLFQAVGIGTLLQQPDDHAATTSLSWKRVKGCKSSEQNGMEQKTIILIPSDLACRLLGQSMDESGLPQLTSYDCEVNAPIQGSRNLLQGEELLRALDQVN
Sequence of Cytochrome P450 3A7 (Homo sapiens) (P24462 whole entry, looked up): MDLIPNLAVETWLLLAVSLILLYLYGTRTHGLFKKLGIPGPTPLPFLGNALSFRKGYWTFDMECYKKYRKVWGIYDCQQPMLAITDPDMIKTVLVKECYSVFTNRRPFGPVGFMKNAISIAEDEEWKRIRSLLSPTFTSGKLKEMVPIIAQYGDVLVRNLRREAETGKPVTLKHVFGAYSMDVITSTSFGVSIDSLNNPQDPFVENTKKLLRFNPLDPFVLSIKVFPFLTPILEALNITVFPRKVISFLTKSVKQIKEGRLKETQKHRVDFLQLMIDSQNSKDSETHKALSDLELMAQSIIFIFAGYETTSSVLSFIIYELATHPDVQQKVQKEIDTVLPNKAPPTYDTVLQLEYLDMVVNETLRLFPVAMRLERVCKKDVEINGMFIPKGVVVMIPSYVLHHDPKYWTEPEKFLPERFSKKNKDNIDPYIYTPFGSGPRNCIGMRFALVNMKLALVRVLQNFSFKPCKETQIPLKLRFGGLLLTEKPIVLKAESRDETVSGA

In the case of `CCN(CC)CCO`, the result (with CYP2C9 (gene 1559); with CYP2E1 (gene 1571); with CYP4A11 (gene 1579); in assay [1]; in assay [2]; in assay [3]) was inactive. Further, the result (in assay [4]; in assay [5]; in [6]; with CYP3A5 (gene 1577); in assay [7]; in assay [8]) was inactive. Besides, the compound was classed as inactive in [9], in [10], in assay [11], in [12], in [13] and in [14].
For the compound `CCCCCCCCn1sccc1=O`, the AC50 (commonly the concentration at which the activity in the assay is half-maximal) in the assay with CYP2C9 (gene 1559) was 85.3 µM (active); in the assay with CYP2E1 (gene 1571), 84.2 µM (active); with CYP4A11 (gene 1579), 91.1 µM (active); in assay [1], 81.4 µM (active); in assay [6] it was 89.1 µM (active); with CYP3A5 (gene 1577) it was 83.1 µM (active). The concentration at half-maximal activity (AC50) was 78.9 µM (active) in assay [8] and 82.2 µM (active) in assay [9]. Further, the call in assay [2], in assay [3], in [4], in [5], in assay [7] and in assay [10] was inactive. Moreover, the outcome in [11], in [12], in assay [13], in assay [15], in [14] and in assay [16] was inactive.
For `Oc1ccc2ccc3cccc4ccc1c2c34`, the compound was called inactive (in the assay with CYP2C9 (gene 1559); in the assay with CYP4A11 (gene 1579); in assay [1]; in assay [2]; in assay [3]; in assay [4]). The call (in [5]; in assay [6]; in the assay with CYP3A5 (gene 1577); in [7]; in assay [8]; in [10]) was inactive. In addition, the result in assay [11], in assay [12], in [13], in [14] and in [16] was inactive. Further, the concentration at half-maximal activity (AC50) (in the assay with CYP2E1 (gene 1571); in assay [9]) was 50 µM (active) throughout.
In the case of `CC(O)CCO` (configuration not stated), the compound was called inactive (in the assay with CYP2C9 (gene 1559); with CYP2E1 (gene 1571); with CYP4A11 (gene 1579); in assay [1]; in assay [2]; in [3]). In addition, the compound was classed as inactive (in assay [4]; in assay [5]; in [6]; with CYP3A5 (gene 1577); in [7]; in [8]). Further, the compound was called inactive in assay [9], in assay [10], in [11], in assay [12], in [13] and in assay [15]. The result in assay [14] and in assay [16] was inactive.
